In PubChem BioAssay AID2061322 (National Center for Advancing Translational Sciences (NCATS), 2025):
Records with an inconclusive call do not appear. Activity calls are given as the source filed them. The call rests on the fitted dose curve; in most records, active means well fitted inhibition curve with a large enough effect; inconclusive means small, poorly fitted or top-dose-only effect; inactive means flat fitted curve, though single readings scatter.

Experiment: Identification of antibody-drug conjugate (ADC) payloads which are substrates of ATP-binding cassette drug efflux transporters: ABCG2-HEK293-R5 cell line with Ko143
Settings: ABCG2-HEK293-R5 with Ko143, CellTiter-Glo viability, 48 h
Source text: Antibody-drug conjugates (ADCs) feature an antibody recognizing a specific protein joined to a potent toxic payload. Numerous antibody-drug conjugates have received FDA approval; however, clinical resistance arises. Resistance mechanisms include decreased expression or mutation of the antibody target, impaired payload release, or increased expression of ATP-binding cassette (ABC) efflux transporters associated with multidrug resistance. We therefore sought to characterize the interaction of ABC multidrug transporters with ADC payloads. We performed a high-throughput screen with 27 common ADC payloads using cells lines expressing ABC transporters P-glycoprotein (P-gp, encoded by ABCB1) or ABCG2 (encoded by ABCG2). Confirmatory assays were also performed using cells transfected to express P-gp, ABCG2, or MRP1 (encoded by ABCC1). Several commonly used ADC payloads were substrates of P-gp, including calicheamicin gamma1, monomethyl auristatin E, DM1, and DM4. All the pyrrolobenzodiazepines tested - SJG136, SGD-1882, SG2057, and SG3199 - were substrates of P-gp, ABCG2, and MRP1. […] These findings highlight the risk of transporter-mediated resistance with certain ADC payloads and underscore the importance of selecting payloads that evade ABC transporter recognition in future ADC development.
HEK-293 cells were transfected with empty vector (pcDNA) or vector containing the human ABCB1 (MDR-19), ABCG2 (R-5), or ABCC1 gene (MRP1) and were maintained in EMEM with 2 mg/mL G418 added to maintain transporter expression. The HeLa derivative KB-3-1 and the P-gp overexpressing KB-8-5-11 subline were maintained in DMEM; KB-8-5-11 additionally received 100 ng/mL colchicine. H460 parental cells were obtained from the Division of Cancer Treatment and Diagnosis Tumor Repository, National Cancer Institute at Frederick, MD and were cultured in RPMI. The ABCG2 expressing subline H460 MX20 was generated by selecting H460 cells in 20 nM mitoxantrone. Media in all cases was supplemented with 10% FBS and 1% penicillin-streptomycin. […]

SMILES | Potency
COc1cc2cc(c1Cl)N(C)C(=O)C[C@H](OC(=O)[C@H](C)N(C)C(=O)CCC(C)(C)S)[C@]1(C)OC1[C@H](C)C1C[C@@](O)(NC(=O)O1)[C@H](OC)/C=C/C=C(\C)C2 (stereo partly drawn) | 1.7 nM (active)
CC[C@H](C)[C@@H]([C@@H](CC(=O)N1CCC[C@H]1[C@H](OC)[C@@H](C)C(=O)N[C@H](C)[C@@H](O)c1ccccc1)OC)N(C)C(=O)[C@@H](NC(=O)[C@H](C(C)C)N(C)C)C(C)C | 16.9 nM (active)
COc1cc2cc(C(=O)N3C[C@@H](CCl)c4c3cc(O)c3ccccc43)[nH]c2c(OC)c1OC | 15 nM (active)
